CHT inh: human CHT choline transport inhibition | Q9GZV3 | B-score at 10 µM | CHT-expressing cells, membrane potential dye, choline response; active compounds read low | 0.86% of 310,000 active;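 active means B-score over 3 SD under the library average, and starting fluorescence ratio not unusually high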;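 further: choline stimulus applied at its EC90 after an EC20 pre-addition; B-score computed on integrated fluorescence ratio after choline addition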
Target sequence (Q9GZV3 whole entry, looked up): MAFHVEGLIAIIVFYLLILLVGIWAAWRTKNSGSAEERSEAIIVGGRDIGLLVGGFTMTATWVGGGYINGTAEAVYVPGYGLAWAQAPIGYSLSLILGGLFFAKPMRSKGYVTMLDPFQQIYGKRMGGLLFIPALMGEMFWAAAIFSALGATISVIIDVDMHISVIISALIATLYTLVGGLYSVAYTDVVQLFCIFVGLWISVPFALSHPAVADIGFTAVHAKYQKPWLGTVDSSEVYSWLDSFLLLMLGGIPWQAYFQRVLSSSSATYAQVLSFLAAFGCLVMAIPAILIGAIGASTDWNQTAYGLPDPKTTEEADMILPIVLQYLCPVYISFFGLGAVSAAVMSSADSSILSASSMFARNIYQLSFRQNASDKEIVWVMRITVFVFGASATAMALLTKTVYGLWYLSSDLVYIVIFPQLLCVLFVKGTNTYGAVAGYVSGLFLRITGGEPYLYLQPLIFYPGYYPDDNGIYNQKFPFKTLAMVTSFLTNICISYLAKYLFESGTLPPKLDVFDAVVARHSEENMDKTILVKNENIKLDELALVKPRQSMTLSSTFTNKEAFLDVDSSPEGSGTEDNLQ
CHT allo act: allosteric activators of human choline transporter CHT. 0.49% of 310,000 active. CHT-expressing cells, membrane potential dye, choline EC20; active compounds read high; LV-AA mutant CHT in HEK293 cells. B-score at 10 µM. AID 488977. Q9GZV3;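 active means initial fluorescence not abnormally high and integrated response B-score, plate-corrected, over 3 SD above library mean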
MIN6 prolif: induces beta-cell replication in MIN6 cells; MIN6 cells proliferation, ATPlite luminescence, 48 h; cells starved in 0.2% serum; 100% = growth in 10% serum; proliferation, % at 10 µM; 0.29% of 330,000 active;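 active means compounds whose signal lies at least 3.5 SD above the mean of all wells on their plate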
TAG inh: reduces triacylglycerol accumulation in H9c2 cells. 0.66% of 230,000 active. inhibition, % at 12.5 µM. AID 651582. Nile Red lipid (TAG) fluorescence; cells loaded with 200 µM oleic acid;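 active means pattern-corrected inhibition of lipid staining of at least 50% with the nuclear-stain viability signal not falling by more than 50%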
CHT inh conf: human CHT inhibition, confirmatory screen | 70% of 2,400 active | shares compounds with CHT inh | CHT-expressing cells, choline membrane potential dye; LV-to-AA substituted CHT, HEK293 cells | CHT activity remaining % of control (active compounds read low), % at 10 µM;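 active means choline transporter activity left, mean of duplicates at 10 µM, below buffer-only control mean minus 3 SD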;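 further: depolarization triggered by choline at its EC90 following an EC20 pre-addition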
HEK293 CHT ctr: activity in parental HEK293 cells lacking CHT; shares compounds with CHT inh; AID 493222; 4% of 2,400 active; membrane potential dye, choline response; active = decrease or increase beyond buffer ±3SD; membrane potential ratio readout (active if shifted either direction beyond buffer ±3SD; no single direction) at 10 µM;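 further: parental cells lack the transporter so any hit is non-specific; ratio is peak minus trough fluorescence over baseline after EC90 choline challenge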
Large screens that a line does not name were inactive (follow-up assays come after a bar, where shown). This is a sample that favours compounds with a hit; in the whole collection about 1.7% have one here.

COc1cc(NS(=O)(=O)c2ccc(NC(=O)c3ccc(Cl)cc3Cl)cc2)ncn1	CHT inh -9.3 | CHT inh conf 27% | HEK293 CHT ctr inactive
CCn1c(=O)n(CC)c2cc(S(=O)(=O)N3CCc4ccccc43)ccc21	CHT inh -5.9 (no result: TAG inh) | CHT inh conf 44% | HEK293 CHT ctr inactive
CC1(C)C(=O)Nc2ccccc2N1C(=O)COC(=O)c1cc(S(C)(=O)=O)ccc1Cl	none (no result: CHT inh, CHT allo act)
CC1CC(C)CN(C(=O)COc2ccc([N+](=O)[O-])cc2Cl)C1 (centres undefined)	CHT inh -6.1 | CHT inh conf inactive | HEK293 CHT ctr inactive
CCCn1nc([N+](=O)[O-])c(C(C#N)c2nc3ccccc3s2)c(Cl)c1=O (centres undefined)	CHT inh -14 (no result: TAG inh) | CHT inh conf 17% | HEK293 CHT ctr inactive
CCN(C[C@H]1N[C@@](CC)(C(=O)OC)[C@H]2C(=O)N(Cc3ccccc3)C(=O)[C@@H]12)S(=O)(=O)c1ccc(-c2ccccc2)cc1	none (no result: CHT inh, CHT allo act)
COCCCNC1=C(Cl)C(=O)c2ccccc2C1=O	none
O=C(CN1CCCCCC1)Nc1ccccc1C(=O)Nc1ccccc1	none
CCCCn1c(NC(C)CC)nc2c1c(=O)[nH]c(=O)n2C (centres undefined)	CHT inh -5.5 (no result: TAG inh) | CHT inh conf 37% | HEK293 CHT ctr -8.9
Cc1cc(=O)[nH]c(SCc2nc3ccccc3s2)n1	none
Cc1cc(C)nc(SCc2cc(=O)c(OC(=O)c3ccco3)co2)n1	CHT inh -6.06 (no result: TAG inh) | CHT inh conf 16.6% | HEK293 CHT ctr inactive
Nc1ncnc2c1ncn2[C@@H]1O[C@H](CO)[C@@H](O)[C@H]1O	CHT inh -6 | CHT inh conf 30% | HEK293 CHT ctr inactive
O=C(CCCCn1c(=O)c2ccccc2n(Cc2ccccc2F)c1=O)NC1CCN(Cc2ccccc2)CC1	none
Cc1cc(C)nc(SCc2cc(=O)c(OC(=O)c3ccc(S(=O)(=O)N4CCCC4)cc3)co2)n1	CHT inh -7.24 (no result: TAG inh) | CHT inh conf 51.2% | HEK293 CHT ctr inactive
CCOC(=O)c1c(C)[nH]c(C=C2C(=O)CCCC2=O)c1O	none (no result: TAG inh)
CCCc1cc(=O)[nH]c(SCc2nc3ccccc3s2)n1	CHT inh -5 (no result: TAG inh) | CHT inh conf 66% | HEK293 CHT ctr inactive
Cc1cc(C)nc(SCc2cc(=O)c(OC(=O)c3ccc(Br)o3)co2)n1	CHT inh -8.23 (no result: TAG inh) | CHT inh conf 13.6% | HEK293 CHT ctr inactive
O=C(CN1C(=O)NC2NC(=O)NC21)NN=C1CCCC1 (centres undefined)	CHT inh -20 (no result: TAG inh) | CHT inh conf inactive | HEK293 CHT ctr inactive
Cc1ccc(S(=O)(=O)N2CCCC2)cc1C(=O)NCc1ccccc1CN1CCCC1	none (no result: CHT inh, CHT allo act)
COc1ccc(C(C#N)CC(=O)c2ccc(OC)c(OCc3ccccc3)c2)cc1OC (centres undefined)	none (no result: CHT inh, CHT allo act, MIN6 prolif)
Cc1cc(Cl)ccc1NC(=S)N1CCN(Cc2ccc3c(c2)OCO3)CC1	none
COc1ccc(-c2cn(Cc3ccc(C)cc3)nn2)cc1	none
CC1CN(c2ccc([N+](=O)[O-])c(NCCOc3ccccc3)c2)CC(C)N1 (centres undefined)	none (no result: TAG inh)
Cn1nc(C(=O)OCC(=O)Nc2sccc2C(N)=O)c2ccccc2c1=O	none
CC(C)(C)NCC(O)c1cc(O)cc(O)c1 (centres undefined)	CHT inh -5.9 (no result: MIN6 prolif) | CHT inh conf 45% | HEK293 CHT ctr inactive
CCOc1ccc(-c2nc[nH]c2[N+](=O)[O-])cc1	none
CCCC(=O)NC(=S)Nc1cccc(NC(=O)c2ccccc2Cl)c1	CHT inh -12 (no result: TAG inh) | CHT inh conf 14% | HEK293 CHT ctr inactive
CCCC(=O)Nc1cccc(NC(=O)c2ccc([N+](=O)[O-])cc2Cl)c1	CHT inh -6.6 (no result: TAG inh) | CHT inh conf 61% | HEK293 CHT ctr inactive
Cc1nnc(NC(=O)c2nc(S(=O)(=O)Cc3ccccc3)ncc2Cl)s1	CHT inh -11 (no result: TAG inh) | CHT inh conf 28% | HEK293 CHT ctr inactive
N#CC(c1ccccc1)c1ccc2c(C(F)(F)F)cc(C(F)(F)F)nc2n1 (centres undefined)	CHT inh -5.5 | CHT inh conf inactive | HEK293 CHT ctr inactive
O=C(NNC(=S)Nc1ccc(F)cc1)c1cccc([N+](=O)[O-])c1	none
COC(=O)c1cccc(CC2(C)C(=O)Nc3ccc(OC(F)(F)F)cc32)c1 (centres undefined)	none (no result: CHT inh, CHT allo act, MIN6 prolif)
COc1cccc(N2CCN(c3ncnc4c3[nH]c3ccc(F)cc34)CC2C)c1 (centres undefined)	CHT inh -7 | CHT inh conf 63% | HEK293 CHT ctr inactive
Cc1ccsc1/C=N/NC(=O)c1c[nH]c2ccccc12	none
COC(=O)COc1ccc2c(c1)O/C(=C\c1cccc([N+](=O)[O-])c1)C2=O	none (no result: TAG inh)
Cc1ccc(CSc2nnc(SCC(=O)N/N=C/c3ccc(C(=O)O)cc3)s2)cc1	CHT inh -5 | CHT inh conf inactive | HEK293 CHT ctr inactive
COCCn1c(CN2CCN(c3cccc(Cl)c3)CC2)nc2c1c(=O)n(C)c(=O)n2C	CHT inh -7.3 | CHT inh conf -5.6% | HEK293 CHT ctr inactive
CC(C)N(C)Cc1nnnn1CC(=O)N(C)Cc1cccc(Cl)c1	none (no result: TAG inh)
COc1ccc(-n2c(SCC(=O)NCC3CCCO3)nc3ccccc32)cc1 (centres undefined)	CHT inh -5.5 | CHT inh conf inactive | HEK293 CHT ctr inactive
CCOCCn1c(CN2CCN(C)CC2)nc2c1c(=O)n(C)c(=O)n2C	none
C=CCn1cc(C(=O)NCCCN(CC)CC)c(=O)c2cc(S(=O)(=O)N3CCC(C)CC3)ccc21	CHT inh -8.56 (no result: TAG inh) | CHT inh conf 25.7% | HEK293 CHT ctr inactive
Oc1c(Br)cc(Br)cc1C=NCc1ccccc1	CHT inh -9.8 | CHT inh conf 42% | HEK293 CHT ctr inactive
CN(C)CCN(C(=O)c1ccccc1Cl)c1nc2c(Cl)cccc2s1	none (no result: TAG inh)
S=C(NCC1CCCO1)Nc1cc(Cl)c(Cl)cc1Cl (centres undefined)	CHT inh -9.9 | CHT inh conf 41% | HEK293 CHT ctr inactive
O=C(O)c1ccccc1-c1ccccc1C(=O)Nc1ccc(-c2nc3cc(Cl)ccc3o2)cc1	CHT inh -7.5 | CHT inh conf 55% | HEK293 CHT ctr inactive
CCCc1cc(=O)oc2cc(C)cc(OC(C)C(=O)NCCCN3CCOCC3)c12 (centres undefined)	none (no result: TAG inh)
CCn1cc(CNC(=O)c2cc(COc3ccc(F)cc3F)on2)cn1	none (no result: TAG inh) | CHT inh conf 69% | HEK293 CHT ctr inactive
Cc1noc(C)c1CSCC(=O)OCC(=O)Nc1ccc(OC(F)(F)F)cc1	none (no result: CHT inh, CHT allo act, MIN6 prolif)
Cc1ccc(NC(=S)NNC(=O)c2cccc([N+](=O)[O-])c2)cc1Cl	CHT inh -5.7 | CHT inh conf 54% | HEK293 CHT ctr inactive
COc1cccc(CN2CCCC(C(=O)c3ccc4c(c3)OCO4)C2)c1OC (centres undefined)	CHT inh -12 | CHT inh conf inactive | HEK293 CHT ctr inactive
COc1ccc(C(C(=O)NC2CCCCC2)N(CC2CCCO2)C(=O)C2COc3ccccc3O2)cc1OC (centres undefined)	CHT inh -5.92 | CHT inh conf inactive | HEK293 CHT ctr inactive

Compound activity: PubChem, several laboratories
